Source: PubChem BioAssay
In the library only some 1.1% were active in any assay of this set; here they are far more common.
MsrA act – activates bovine MsrA enzyme; purified bovine MsrA, absorbance read-out; activation, % at 10.6 µM; hit rate 0.3% among 360,000; AID 602163; in the data active = activation above about 7.5%;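 note: 0% = vehicle and 100% = reference activator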
MsrA inhibitor – inhibits bovine methionine sulfoxide reductase A | purified bovine MsrA, absorbance read-out | inhibition, % at 15.5 µM | hit rate 0.75% among 360,000; in the data active = inhibition above about 4.5%;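 note: 0% = vehicle wells with enzyme and 100% = reference inhibitor wells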
PKA-R2B act – PKA-R2B complex activation | P22694+P31323 | PKA-R2B holoenzyme dissociation, Cy5-IP20 fluorescence polarization; R2B truncated from residue 108, S112A mutant; 0% DMSO only, 100% 113 µM cGMP | activation, % at 11.4 µM | hit rate 0.079% among 340,000 | AID 504700;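 active = activation above a cutoff set at the mean over all compounds plus 3 SD, cut at about 18% in these data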;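 note: higher means more holoenzyme dissociation and a rise in polarization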
Target sequence (P31323 whole entry, looked up, other chains not shown, the tested form may be a part): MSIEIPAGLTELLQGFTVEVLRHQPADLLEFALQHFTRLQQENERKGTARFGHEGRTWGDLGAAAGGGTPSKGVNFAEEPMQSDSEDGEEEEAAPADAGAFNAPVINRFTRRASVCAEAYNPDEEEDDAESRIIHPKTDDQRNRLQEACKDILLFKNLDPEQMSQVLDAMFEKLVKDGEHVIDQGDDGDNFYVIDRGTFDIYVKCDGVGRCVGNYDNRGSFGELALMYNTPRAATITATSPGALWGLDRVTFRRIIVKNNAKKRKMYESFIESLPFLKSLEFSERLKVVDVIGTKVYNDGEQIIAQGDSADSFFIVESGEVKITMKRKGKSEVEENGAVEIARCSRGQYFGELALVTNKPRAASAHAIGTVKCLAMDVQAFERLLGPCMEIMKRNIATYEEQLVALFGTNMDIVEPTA
PKA-R1A activ – PKA-R1A complex activation | P00514+P68181 | PKA-R1A dissociation, Cy5-IP20 fluorescence polarization; scaled: DMSO 0%, 113 µM cGMP 100% | activation, % at 11.4 µM | hit rate 0.083% among 340,000 | AID 504707;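 active = percent activation above the mean of all tested compounds plus 3 SD, cut at about 19% in these data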;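 note: higher means more PKAc released from R1A so a rise in polarization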
MsrA act confirm – confirmation of bovine methionine sulfoxide reductase A activators; shares compounds with MsrA act; purified bovine MsrA, absorbance read-out; activation, % at 10.6 µM; hit rate 12% among 1,000; AID 602270; in the data active = activation above about 4%;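 note: enzyme coupled to thioredoxin and thioredoxin reductase with NADPH; 0% = vehicle wells and 100% = reference activator wells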
The depositor's hits bear a star.

Screening Cc1ccc(OCC(=O)Nc2sc3c(c2C#N)CC(C)(C)NC3(C)C)cc1 returned MsrA act -1, MsrA inhibitor -1, PKA-R2B act -11 and PKA-R1A activ -3.
COc1ccccc1C=C1SC(=S)NC1=O was read as MsrA act -9, MsrA inhibitor 1, PKA-R2B act 3 and PKA-R1A activ 4.
Screening CCn1nc(C(=O)OCC(=O)Nc2ncc(Cl)c(C)c2Cl)c2ccccc2c1=O returned MsrA act 19*, MsrA inhibitor 1, PKA-R2B act -5, PKA-R1A activ 4 and MsrA act confirm 0.
`COc1cccc(NC(=O)COC(=O)CCn2c(C)csc2=O)c1` gave MsrA act 9.2*, MsrA inhibitor -1, PKA-R2B act 0, PKA-R1A activ 1 and MsrA act confirm -1.
Screening Nc1ccc(Oc2ccc([N+](=O)[O-])cc2[N+](=O)[O-])cc1 returned MsrA act -12, MsrA inhibitor 1, PKA-R2B act 0 and PKA-R1A activ -4.
`Cc1cc(C(F)(F)F)n2nc(C)c(-c3ccc(Cl)cc3)c2n1` gave MsrA act 16*, MsrA inhibitor -1, PKA-R2B act -5, PKA-R1A activ -5 and MsrA act confirm 0.
For S=c1[nH]nc(Cc2ccccc2)n1Cc1ccco1 the results were MsrA act 7.7*, MsrA inhibitor -1, PKA-R2B act -4, PKA-R1A activ -12 and MsrA act confirm 0.
`Cn1nnnc1SCC(=O)N1CCc2ccccc21` gave MsrA act 17*, MsrA inhibitor 0, PKA-R2B act 4, PKA-R1A activ 0 and MsrA act confirm -3.
`C[C@H](c1ccccc1)N1C[C@@H](COCc2ccccc2)Oc2cccc(N3CCCC3)c2S1(=O)=O` gave MsrA inhibitor 1.
Screening S=c1nc(-c2ccccc2Cl)[nH][nH]1 returned MsrA act 8.1*, MsrA inhibitor 0, PKA-R2B act 0, PKA-R1A activ -8 and MsrA act confirm 1.
Screening COc1ccc(S(=O)(=O)NC(CC(=O)NCCc2ccc(OC)c(OC)c2)C(C)C)cc1 (centres undefined) returned MsrA act 13*, MsrA inhibitor -1, PKA-R2B act -3, PKA-R1A activ -1 and MsrA act confirm 0.
Cc1cc(-c2ccccc2)cc(=O)[nH]1 was read as MsrA act 13*, MsrA inhibitor 1, PKA-R2B act 3, PKA-R1A activ -15 and MsrA act confirm -2.
Nn1cnnc1N/N=C\c1ccc(-c2ccccc2[N+](=O)[O-])o1 was read as MsrA act 20*, MsrA inhibitor 0, PKA-R2B act -12, PKA-R1A activ -2 and MsrA act confirm -1.
CCC1SC2=NC(C)=C(C(=O)OC)C(c3ccc(C(=O)OC)cc3)N2C1=O (centres undefined) was read as MsrA act -2, MsrA inhibitor 2, PKA-R2B act -12 and PKA-R1A activ -1.
Cc1ccc(NC(=O)/C(C#N)=C/c2cccs2)c(C)c1 was read as MsrA act 2, MsrA inhibitor 1, PKA-R2B act -5 and PKA-R1A activ 8.
Screening CCCCOCCCNC(=O)C[C@H]1C[C@@]2(C(=O)OC)C(=C[C@H](C(C)(C)C)O[C@@H]2C)N(Cc2ccc3c(c2)OCO3)C1=O returned MsrA inhibitor 1.
CCCCCCCCN1C(=O)[C@@H](CC(=O)NCCCOCCCC)C[C@@]2(C(=O)OC)C1=C[C@H](C1CCCC1)O[C@@H]2C was read as MsrA inhibitor 0.
For COc1ccc(-c2cc(=O)oc(-c3cccc(C)c3)n2)cc1 the results were MsrA act 12*, MsrA inhibitor 0, PKA-R2B act 3, PKA-R1A activ 1 and MsrA act confirm -3.
`FC(F)c1nc2ccccc2[nH]1` gave MsrA act -7, MsrA inhibitor -1, PKA-R2B act 0 and PKA-R1A activ -2.
Screening CC(=O)c1cccc(NC(=O)c2ccc([N+](=O)[O-])o2)c1 returned MsrA act 4, MsrA inhibitor 1, PKA-R2B act 2 and PKA-R1A activ 0.
For COC(=O)c1c(-c2ccc(OC)cc2)c2c(c3c4cc(F)ccc4n(S(=O)(=O)c4ccc(C)cc4)c13)C(=O)N(C)C2 the results were MsrA inhibitor 1.
`CSC1=NC(=O)/C(=C/c2ccc(SC)cc2)S1` gave MsrA act -5, MsrA inhibitor 0, PKA-R2B act -1 and PKA-R1A activ -1.
